# Screening results deposited in PubChem BioAssay by The Scripps Research Institute Molecular Screening Center.
# Shown are actives, neighbours in structure and some others; about 3.5% of the full set was active somewhere.
# GPR151 ag: activates the human receptor GPR151. Q8TDV0. PathHunter beta-arrestin GPR151 cells, luminescence. activation, % at 11.2 µM. hit rate 1% among 650,000; in the data active means activation above about 4.9%
# Target sequence (Q8TDV0 whole entry, looked up): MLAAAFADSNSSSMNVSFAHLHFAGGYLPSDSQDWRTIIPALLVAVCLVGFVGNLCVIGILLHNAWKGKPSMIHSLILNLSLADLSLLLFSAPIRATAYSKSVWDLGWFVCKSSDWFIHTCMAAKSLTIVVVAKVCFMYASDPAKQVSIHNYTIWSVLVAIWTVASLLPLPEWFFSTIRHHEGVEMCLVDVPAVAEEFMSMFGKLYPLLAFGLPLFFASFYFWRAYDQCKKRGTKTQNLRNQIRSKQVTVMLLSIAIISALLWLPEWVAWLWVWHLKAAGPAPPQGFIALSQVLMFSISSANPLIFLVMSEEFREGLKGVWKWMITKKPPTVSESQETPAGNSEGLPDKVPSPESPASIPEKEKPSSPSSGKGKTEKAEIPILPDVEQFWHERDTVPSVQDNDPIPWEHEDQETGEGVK
# FBW7 activator: human FBW7 E3 ligase activation, primary screen; hit rate 0.13% among 650,000; normalized activity (activation), % at 26.1 µM; AlphaScreen FBW7–phospho-cyclin E peptide binding, activator screen; in the data active means normalized activity above about 1.9%;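 further: purified mutant Fbw7 with reduced substrate affinity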
# TEAD-YAP block: TEAD-YAP interaction inhibition. AID 1259422. inhibition, % at 9.12 µM. HEK-TIYL cells, TEAD-Gal4/YAP UAS-luciferase luminescence. hit rate 1.4% among 640,000; in the data active means inhibition above about 32%
# MITF inh: blocks human microphthalmia-associated transcription factor; O75030; AlphaScreen MITF homodimerization, bead proximity signal; inhibition, % at 2.6 µM; hit rate 0.91% among 650,000; AID 1259374; in the data active means inhibition above about 50%
# GPR151 confirm: confirmation of human GPR151 activators; activation, % at 11.2 µM; AID 1508609; shares compounds with GPR151 ag; 6,700 tested, under 10 active; GPR151 PathHunter beta-arrestin cells, luminescence, 90 min; % of EA-reagent control over plate median;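 active means mean percent activation across replicates above the confirmation screen cutoff of 4.91%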
# GPR119 ag: counter-screen for GPR151 activators: effect on human GPR119 | shares compounds with GPR151 ag | GPR119 PathHunter beta-arrestin cells, luminescence, 90 min; 0 = compound-well median, 100 = enzyme-acceptor control | activation, % at 11.2 µM | hit rate 0.3% among 6,700 | AID 1508611;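 active means mean percent activation in the counterscreen above 29.09%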;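 further: counterscreen on off-target GPR119 to flag nonselective hits from the GPR151 activator screen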
# Numbers stand for hits; i = inactive; nt = not tested or not shown.
SMILES,GPR151 ag,FBW7 activator,TEAD-YAP block,MITF inh,GPR151 confirm,GPR119 ag
CCOC(=O)N1CCN(C(=O)c2cc3c(-c4ccccc4F)nn(C)c3s2)CC1,i,i,i,i,nt,nt
CCOc1c(C)cc(-c2ncccc2O)cc1C,i,i,i,i,nt,nt
CC(=O)N1CCc2cc(S(=O)(=O)NCCC(=O)NCCc3ccc(Cl)cc3)ccc21,6.5,i,i,i,i,i
O=C1CCCN1CCCNc1nc(Nc2ccc(N3CCOCC3)cc2)nc2c1ncn2CCN1CCCC1=O,10.5,i,i,i,i,i
CCOc1ccc(S(=O)(=O)N2c3cccc4cccc(c34)S2(=O)=O)c([N+](=O)[O-])c1,i,i,i,i,nt,nt
O=C(c1ccc2c(=O)n(CCC3=CCCCC3)c(=S)[nH]c2c1)N1CCCCCC1,i,i,i,i,nt,nt
COc1ccc(/C=C/C(=O)Nc2ccc([N+](=O)[O-])cc2OC)cc1Br,i,i,i,i,nt,nt
CCN1CCN(c2ncnc3c2cnn3-c2ccc(Cl)cc2)CC1,i,i,i,i,nt,nt
COc1cc(CN2CCc3nnc(CCc4ccccc4)n3CC2)cc(OC)c1OC,7.1,i,i,i,i,i
CC1CCC(NCCNC(=O)c2cccs2)CC1 (stereo unspecified),i,i,i,i,nt,nt
COC(=O)CN1C(=O)S/C(=C/c2cc(Cl)cc(OC)c2O)C1=O,5.2,i,i,i,i,i
NC(=O)c1oc2ccccc2c1NC(=O)/C=C/c1cccs1,i,i,i,i,nt,nt
COc1ccc(CN2CCCN(C)CC2)c(OC)c1,i,i,i,i,nt,nt
CCCCNC(=O)CSc1nc2n[nH]c(C)c2c(=N)n1-c1ccccc1CC,5.9,i,i,i,i,i
O=C(Nc1cccc(C(F)(F)F)c1)Nc1nnc(N2CCCC2)s1,5.9,i,i,i,i,i
CC(=O)N1CCc2ccc(S(=O)(=O)N3CCCc4ccccc43)cc21,6.7,i,54,i,i,i
Cc1nc(Nc2ccc(N(C)C)cc2)nc(Nc2ccc(N(C)C)cc2)c1[N+](=O)[O-],10,i,i,i,i,i
CCOC(=O)N1CCN(Cc2cc(=O)oc3ccc(OC)cc23)CC1,14,i,i,i,i,i
O=C(c1ccccc1F)N1CCN(Cc2c[nH]c3ccccc23)CC1,i,i,i,i,nt,nt
N#Cc1ccc(OC(=O)/C=C/c2ccc3c(c2)OCO3)cc1,i,i,i,i,nt,nt
CCOc1cc(S(=O)(=O)n2nnc3ccccc32)ccc1F,5.1,i,i,i,i,i
O=C(CSCc1ccccn1)Nc1ccc2ccccc2c1,7.5,i,i,i,i,i
CC(=O)c1ccc(Nc2nc3ccccc3n3c(C)nnc23)cc1,7.3,i,i,i,i,i
CC(C)(C)Nc1nc(-c2cccc(Br)c2)cs1,7.5,i,i,i,i,i
COC(=O)c1c(NC(=O)C(F)(F)F)sc(Cc2ccccc2)c1C,i,i,i,i,nt,nt
SMILES,GPR151 ag,FBW7 activator,TEAD-YAP block,MITF inh,GPR151 confirm,GPR119 ag
CC1(C)C(c2ccco2)=[N+]([O-])C2(CCCCCC2=O)N1O (stereo unspecified),7.7,i,i,i,i,i
O=C(CSc1nnc(-c2cccnc2)o1)Nc1nc(-c2ccccc2)cs1,7.5,i,i,i,i,i
O=c1[nH]c(N/N=C/c2ccc(O)cc2)nnc1Cc1ccccc1,i,i,i,i,nt,nt
O=[N+]([O-])c1cc(C(F)(F)F)cc([N+](=O)[O-])c1NC1CCS(=O)(=O)C1 (stereo unspecified),i,i,i,i,nt,nt
O=C(Nc1nc2n(n1)C(c1ccc(F)cc1)CC(c1ccccc1)N2)c1cccnc1 (stereo unspecified),5.7,i,i,i,i,i
COc1cccc(N2C(=O)CC(SC(N)=Nc3ccccc3)C2=O)c1 (stereo unspecified),10.0,i,i,i,i,i
COc1ccc(-c2nc(NC3CCN(Cc4ccccc4)CC3)c3ncn(-c4ccsc4)c3n2)cc1,i,i,i,i,nt,nt
Cc1nnsc1C(=O)N1C2CCC1CC(c1ccc(F)cc1)C2 (stereo unspecified),12,i,i,i,i,i
c1ccc(CNc2nc(-c3ccc(N4CCOCC4)nc3)nc3c2ncn3-c2ccccc2)cc1,5.5,i,i,i,i,i
O=C(Nc1ccc2c(c1)OCCO2)Nc1nnc(N2CCCC2)s1,5.7,i,i,i,i,i
CCOC(=O)c1cc(NS(=O)(=O)c2ccccc2)ccc1Cl,i,i,i,i,nt,nt
c1ccc(CN(Cc2ccco2)Cc2nnnn2C2CCCCC2)cc1,i,i,i,i,nt,nt
CCc1cc2c(SCC(=O)Nc3ccc(C#N)cc3)ncnc2s1,i,i,i,i,nt,nt
O=C1c2cccc3cc([N+](=O)[O-])cc(c23)C(=O)N1c1cccc(Cl)c1,i,i,i,i,nt,nt
Cn1cc(CC(=O)NCCN2CCN(Cc3ccccc3)CC2)c2ccccc21,5.2,i,i,i,i,i
CCc1ccccc1-n1c(SCC(=O)NC)nnc1-c1cccnc1,7.6,i,i,i,i,i
COc1ccc(NC(=O)CCc2c(C)[nH]c(=O)n(C)c2=O)cc1Cl,i,i,i,i,nt,nt
O=C(Cn1cncn1)N1CCN(c2ncccn2)CC1,7.0,i,i,i,i,i
CCCN1C(=O)C[n+]2ccccc2C1C(=O)Nc1ccccc1C (stereo unspecified),12,i,i,i,i,i
CN1CCCN(C(=O)c2nc3sccn3c2CN2C[C@@H]3CCC[C@H]2C3)CC1,i,i,i,i,nt,nt
N#Cc1ccccc1Sc1ccccc1C(=O)Nc1nccs1,i,i,i,i,nt,nt
CCC(=O)Oc1ccc2c(-c3cc4ccccc4oc3=O)cc(=O)oc2c1,5.4,i,i,i,i,i
COC(=O)CN(c1ccc(Cl)cc1Cl)S(C)(=O)=O,7.3,i,i,i,i,i
O=C(Cc1ccc(F)cc1)NCc1ccccc1,5.2,i,i,i,i,i
O=C(NCC(c1ccco1)S(=O)(=O)c1cccs1)OCc1ccccc1 (stereo unspecified),i,i,i,i,nt,nt
O=C(N[C@H]1C[C@H]2C(=O)N[C@H](Cc3ccccc3)C(=O)N2C1)c1ccc(-c2ccccc2)cc1,i,i,i,i,nt,nt
Cc1ccc(-c2nc(CSCC(=O)N3CCOCC3)c(C)o2)cc1,5.0,i,i,i,i,i
CCOc1ccc(CN2CCNC(=O)C2CC(=O)NCC2(c3ccccc3)CCCC2)cc1 (stereo unspecified),8.0,i,i,i,i,i
